The source of these data is PubChem BioAssay.

Structures are written as SMILES. Active and inactive are the calls of the source. Unless noted, no rule for the calls is given here.

A short description of test [1]: HepG2 liver cancer cell viability effects, profiling panel, resazurin fluorescence, 24 h, PK04 Diversity Set (AID 1172). Also: test concentration not given here. Conditions: higher = more signal. For orientation: The colour change of resazurin is a common sign of viable cells or microbes.
Test [2] in a line: basal S. cerevisiae growth modulation, no modifier, primary screen, OD600, strain BY4716, 24 h, basal condition (AID 1173). The note with it: OD600, 24 h, higher = more signal, called active from +8 up or from −8 down.
Test [3] is described as follows: MM1S myeloma cell viability, profiling panel, resazurin fluorescence, basal, 24 h, PK04 Diversity Set (AID 1174).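 Also: MM1S multiple myeloma cell line; test concentration not given here.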 Conditions: higher = more signal, called active from +8 up or from −8 down.
For test [4], the target named is Dihydroorotate dehydrogenase (quinone), mitochondrial (Plasmodium falciparum (isolate 3D7)) (UniProt Q08210). Briefly: PfDHODH enzyme inhibitors, primary screen, biochemical, C-terminal His tag, absorbance 600 nm (AID 1175).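 Also: recombinant parasite enzyme with a five histidine tag at its C terminus; test concentration not given here.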 The note with it: DCIP absorbance 600 nm, higher = more signal, called active from +8 up or from −8 down.
Sequence of Dihydroorotate dehydrogenase (quinone), mitochondrial (Plasmodium falciparum (isolate 3D7)) (Q08210 whole entry, looked up): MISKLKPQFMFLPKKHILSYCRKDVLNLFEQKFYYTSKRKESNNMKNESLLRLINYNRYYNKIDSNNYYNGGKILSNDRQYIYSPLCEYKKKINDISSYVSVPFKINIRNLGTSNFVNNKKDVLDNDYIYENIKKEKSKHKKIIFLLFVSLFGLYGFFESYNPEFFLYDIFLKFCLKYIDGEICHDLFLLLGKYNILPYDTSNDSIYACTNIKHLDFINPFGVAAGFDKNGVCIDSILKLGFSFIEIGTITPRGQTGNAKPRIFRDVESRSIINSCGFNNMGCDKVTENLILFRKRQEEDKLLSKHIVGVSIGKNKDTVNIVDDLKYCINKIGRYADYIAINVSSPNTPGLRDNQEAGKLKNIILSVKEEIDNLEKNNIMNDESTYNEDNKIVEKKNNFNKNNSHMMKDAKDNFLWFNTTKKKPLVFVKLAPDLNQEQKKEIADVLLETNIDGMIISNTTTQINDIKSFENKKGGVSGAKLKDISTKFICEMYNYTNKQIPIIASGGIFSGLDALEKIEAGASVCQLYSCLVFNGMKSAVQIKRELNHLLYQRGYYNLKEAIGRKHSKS
Test [5] is described as follows: P. aeruginosa biofilm formation inhibitors, primary screen, strain PAO1, LB-PBS medium, absorbance 600 nm (AID 1176). Also: test concentration not given here. Conditions: P. aeruginosa PAO1 growth/biofilm, A600, 12 h; higher = more signal.
A short description of test [6]: S. cerevisiae RM11-1a growth modifiers, primary screen, strain RM11-1a, OD600, basal, 24 h (AID 1177).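 Also: cultures grown under basal conditions with no added stressor; test concentration not given here.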 Conditions: OD600, 24 h, higher = more signal, called active from +8 up or from −8 down.
Test [7] can be described thus: E. coli acrAB mutant growth effects, primary screen, E. coli filamentation inducers, strain DRC39, OD650, 24 h (AID 1178).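 Also: growth measured as culture turbidity by optical density at 650 nm; test concentration not given here.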 The note with it: higher = more signal, called active from +8 up or from −8 down.
Test [8] is described as follows: E. coli acrAB mutant growth effects, primary screen, E. coli filamentation inducers, strain DRC39, OD650, 48 h (AID 1179).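 Also: screen aims at cell division blockers that make cells filament.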 Conditions: E. coli DRC39 delta-acrAB growth, higher = more signal, called active from +8 up or from −8 down.
A short description of test [9]: RPMI8226 myeloma cell viability, profiling panel, resazurin fluorescence, basal, 24 h, PK04 Diversity Set (AID 1180).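 Also: RPMI8826 multiple myeloma cell line at 5000 cells per well; test concentration not given here.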 The note with it: higher = more signal.
Test [10] concerns the target E3 ubiquitin-protein ligase XIAP (Homo sapiens) (UniProt P98170). Briefly: XIAP binders, primary screen, biophysical, small-molecule microarray, fluorescence 635 nm (AID 1181).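 Also: score merges 667 nm emission and signal to noise over triplicate slides.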 Conditions: small-molecule microarray binding, higher = more signal.

Sequence of E3 ubiquitin-protein ligase XIAP (Homo sapiens) (P98170 whole entry, looked up): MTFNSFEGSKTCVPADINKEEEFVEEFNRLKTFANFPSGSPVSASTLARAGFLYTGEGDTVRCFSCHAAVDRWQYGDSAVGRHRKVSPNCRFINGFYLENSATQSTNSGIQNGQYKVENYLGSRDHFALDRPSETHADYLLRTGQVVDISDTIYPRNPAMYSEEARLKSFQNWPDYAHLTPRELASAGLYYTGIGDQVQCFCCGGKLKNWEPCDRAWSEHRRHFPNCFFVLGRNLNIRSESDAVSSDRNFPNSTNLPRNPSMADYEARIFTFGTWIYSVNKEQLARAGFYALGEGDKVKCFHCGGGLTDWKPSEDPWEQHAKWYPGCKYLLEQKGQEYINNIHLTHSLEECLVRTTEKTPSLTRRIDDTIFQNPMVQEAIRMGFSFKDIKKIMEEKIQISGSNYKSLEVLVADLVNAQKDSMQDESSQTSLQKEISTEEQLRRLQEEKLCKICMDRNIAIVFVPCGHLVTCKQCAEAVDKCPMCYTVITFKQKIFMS

On to `COCCOC(=O)N1C(=O)[C@@]2(c3cc(C#Cc4ccc(OC)cc4)ccc31)[C@H](C(=O)N1CCc3cc(OC)c(OC)cc3C1)[C@H]1C(=O)O[C@H](c3ccccc3)[C@H](c3ccccc3)N1[C@@H]2c1ccc(O)cc1`, for which the z-score in test [1] is -0.0637; in [2], 1.12 (inactive); in test [3] it was -0.108 (inactive); in [5], 0.858 (inactive); in test [6] it was 2.08 (inactive); in test [7], -0.145 (inactive). For the same compound, the z-score is 0.26 (inactive) in test [8] and 0.0506 in test [9]. In addition, the values for the composite z-score in test [4] and in test [10] were 0.751 (inactive) and 0.202, respectively.

`C=CCC(OC(C)=O)[C@@H]1[C@@H](N(Cc2cccc3ccccc23)C(=O)c2ccc(C)cc2)c2cc(OCCCO)ccc2N1C(=O)c1ccc2ccccc2c1` (stereo not given in full): the z-score was 0.924 in test [1]; -0.0786 (inactive) in [2]; 1.27 (inactive) in test [3]; 0.101 (inactive) in [5]; -1.7 (inactive) in [6]; 1.24 (inactive) in test [7]. In addition, the z-score in [8] is 1.8 (inactive); in test [9], 1.04. Further, the composite z-score in test [4] is -1.86 (inactive); in [10], -0.152.

Regarding `C=CCC(OC(C)=O)[C@@H]1[C@@H](N(Cc2ccc(-c3ccccc3)cc2)C(=O)c2cccc3ccccc23)c2cc(OCCCO)ccc2N1C(=O)c1ccc2ccccc2n1` (stereo not given in full), the z-score in test [1] is -0.253; in [2], -0.953 (inactive); in test [3], 0.0319 (inactive); in test [5], 0.161 (inactive); in test [6], -0.909 (inactive); in test [7], 0.908 (inactive). Also, the z-score is 0.376 (inactive) in test [8] and 0.131 in [9]. The composite z-score is -0.178 (inactive) in test [4] and -0.0282 in [10].

Consider `CN(C)C(=O)[C@]1(Cc2ccccc2N=[N+]=[N-])N=C(c2ccc(OCCCO)cc2)O[C@@H]1c1ccccc1CN=[N+]=[N-]`, for which the z-score in test [1] is 2.37; in [2], -1.93 (inactive); in test [3] it was -1.13 (inactive); in test [5], -0.165 (inactive); in [6], -0.495 (inactive); in [7], 0.804 (inactive). In addition, the results for the z-score in test [8] and in test [9] were 0.7 (inactive) and -0.997, respectively. For the same compound, the figures for the composite z-score in test [4] and in [10] were -0.106 (inactive) and 0.152, respectively.

With `C=C(COC)C(=O)CC[C@H](OC(=O)c1ccccc1-c1ccccc1C(=O)O)c1ccc(OCCO)cc1`, the z-score in test [1] is -0.381; in [2], 0.142 (inactive); in [3], -0.288 (inactive); in test [5] it was 1.3 (inactive); in [6] it was -0.386 (inactive); in test [7], -0.752 (inactive). In addition, the z-score in test [8] was -0.561 (inactive); in test [9] it was -0.7. Further, the composite z-score is -0.575 (inactive) in [4] and 0.0223 in test [10].

Regarding `CC(C)c1ccc(NN2C(C(O)c3cccs3)C=CC3C(=O)N(c4ccccc4)C(=O)C32)cc1` (stereo not given), the z-score is -1.75 in test [1]; -2.27 (inactive) in test [2]; -1.73 (inactive) in [3]; 0.835 (inactive) in test [5]; 0.883 (inactive) in [6]; -0.649 (inactive) in test [7]. For the same compound, the z-score in test [8] is -0.73 (inactive); in [9], -1.14. For the same compound, the composite z-score is 0.355 (inactive) in test [4] and 0.44 in test [10].

`COc1ccc(CCNC(=O)[C@@H]2c3ccccc3C(=O)N(Cc3ccccc3)[C@H]2c2ccc(CO)cc2)cc1`: the z-score was 0.713 in test [1]; -0.996 (inactive) in test [2]; -2.71 (inactive) in test [3]; 0.801 (inactive) in [5]; -0.539 (inactive) in test [6]; 1.62 (inactive) in [7]. For the same compound, the z-score in test [8] is 1.78 (inactive); in [9], -0.648. Further, the composite z-score was -0.489 (inactive) in test [4] and -0.0272 in [10].

With `COC(=O)[C@@]1(Cc2ccc(OC)cc2)[C@H]2c3cc(C(=O)N(C)C)n(CCF)c3C[C@H]2CN1C(=O)c1ccccc1`, the z-score in test [1] is 0.586; in test [2], 2 (inactive); in test [3], -0.386 (inactive); in test [5], -0.278 (inactive); in [6], 0.177 (inactive); in [7], 0.471 (inactive). Besides, the figures for the z-score in [8] and in test [9] were -0.143 (inactive) and -0.102, respectively. Besides, the composite z-score was 0.343 (inactive) in [4] and -0.0592 in test [10].

Consider `COC(=O)[C@@]1(Cc2ccccc2)[C@H]2c3cc(C(=O)N4CCCC4)n(Cc4ccccc4)c3C[C@H]2CN1C(=O)c1ccccc1`, for which the z-score in test [1] is -2.54; in test [2], 0.717 (inactive); in test [3], -1.12 (inactive); in [5] it was 0.895 (inactive); in [6], 0.235 (inactive); in [7], -0.78 (inactive). Also, the z-score was -0.591 (inactive) in test [8] and -3.29 in test [9]. Further, the composite z-score in test [4] was -0.237 (inactive); in test [10] it was 0.421.

`Cc1ccccc1C(O)C1C=CC2C(=O)N(C)C(=O)C2N1Nc1ccc([N+](=O)[O-])cc1[N+](=O)[O-]` (stereo not given): the z-score in [1] is -0.138; in test [2], 1.09 (inactive); in test [3] it was -0.729 (inactive); in test [5], 0.186 (inactive); in test [6] it was 0.446 (inactive); in test [7], -0.456 (inactive). The z-score in test [8] is -0.401 (inactive); in [9] it was -0.963. Besides, the composite z-score in test [4] was -0.286 (inactive); in test [10], -0.0172.

With `O=C1O[C@H](c2ccccc2)[C@H](c2ccccc2)N2[C@H]1[C@@H](C(=O)N1CCCCCCC1)[C@]1(C(=O)Nc3ccccc31)[C@H]2c1ccc(O)cc1`, the z-score in test [1] is -0.642; in test [2] it was -0.147 (inactive); in [3], -2.64 (inactive); in test [5], 0.995 (inactive); in test [6], 0.767 (inactive); in [7], -0.328 (inactive). The z-score in test [8] is -0.128 (inactive); in [9], -2.73. Also, the values for the composite z-score in [4] and in test [10] were 0.64 (inactive) and 2.57, respectively.
